The source of these data is ChEMBL document CHEMBL1961873, “Compounds: GSK PKIS; Assays: Nanosyn kinase panel” (2012).

For experiment [1], the target named is Protein kinase C gamma type (Homo sapiens) (UniProt P05129). The settings on record: at 1 µM.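 Also: each value is an averaged percent inhibition of the enzyme.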
Experiment [2] concerns the target T1, Protein kinase C iota type (Homo sapiens) (UniProt P41743).
T1 sequence (whole entry): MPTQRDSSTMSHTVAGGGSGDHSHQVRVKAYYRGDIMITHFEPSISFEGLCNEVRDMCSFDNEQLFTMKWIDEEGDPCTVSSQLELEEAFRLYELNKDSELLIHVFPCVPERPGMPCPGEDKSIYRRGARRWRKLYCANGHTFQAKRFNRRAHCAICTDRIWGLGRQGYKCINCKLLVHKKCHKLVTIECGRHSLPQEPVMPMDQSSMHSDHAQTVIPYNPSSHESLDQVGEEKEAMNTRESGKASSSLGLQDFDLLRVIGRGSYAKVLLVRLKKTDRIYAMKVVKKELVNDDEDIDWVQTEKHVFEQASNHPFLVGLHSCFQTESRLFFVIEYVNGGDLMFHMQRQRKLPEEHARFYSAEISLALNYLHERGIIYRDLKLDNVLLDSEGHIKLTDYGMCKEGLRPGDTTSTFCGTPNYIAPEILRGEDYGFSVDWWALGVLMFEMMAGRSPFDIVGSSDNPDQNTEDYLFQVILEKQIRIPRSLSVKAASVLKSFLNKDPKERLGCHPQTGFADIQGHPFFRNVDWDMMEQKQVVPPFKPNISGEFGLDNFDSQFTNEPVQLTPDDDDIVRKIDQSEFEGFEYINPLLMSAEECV
The settings on record: at 0.1 µM.

For experiment [3], the target named is T1, Protein kinase C iota type (Homo sapiens). The settings on record: at 1 µM.
Experiment [4] concerns the target Protein kinase C theta type (Homo sapiens) (UniProt Q04759). The settings on record: at 0.1 µM.
For experiment [5] the target is unchanged. The settings on record: at 1 µM.
The target in experiment [6] is Protein kinase C beta type (Homo sapiens) (UniProt P05771). The conditions noted are these: at 0.1 µM.
The target is the same in experiment [7]. The conditions noted are these: at 1 µM.
Experiment [8] addresses T2, Serine/threonine-protein kinase D1 (Homo sapiens) (UniProt Q15139).
T2 sequence (whole entry): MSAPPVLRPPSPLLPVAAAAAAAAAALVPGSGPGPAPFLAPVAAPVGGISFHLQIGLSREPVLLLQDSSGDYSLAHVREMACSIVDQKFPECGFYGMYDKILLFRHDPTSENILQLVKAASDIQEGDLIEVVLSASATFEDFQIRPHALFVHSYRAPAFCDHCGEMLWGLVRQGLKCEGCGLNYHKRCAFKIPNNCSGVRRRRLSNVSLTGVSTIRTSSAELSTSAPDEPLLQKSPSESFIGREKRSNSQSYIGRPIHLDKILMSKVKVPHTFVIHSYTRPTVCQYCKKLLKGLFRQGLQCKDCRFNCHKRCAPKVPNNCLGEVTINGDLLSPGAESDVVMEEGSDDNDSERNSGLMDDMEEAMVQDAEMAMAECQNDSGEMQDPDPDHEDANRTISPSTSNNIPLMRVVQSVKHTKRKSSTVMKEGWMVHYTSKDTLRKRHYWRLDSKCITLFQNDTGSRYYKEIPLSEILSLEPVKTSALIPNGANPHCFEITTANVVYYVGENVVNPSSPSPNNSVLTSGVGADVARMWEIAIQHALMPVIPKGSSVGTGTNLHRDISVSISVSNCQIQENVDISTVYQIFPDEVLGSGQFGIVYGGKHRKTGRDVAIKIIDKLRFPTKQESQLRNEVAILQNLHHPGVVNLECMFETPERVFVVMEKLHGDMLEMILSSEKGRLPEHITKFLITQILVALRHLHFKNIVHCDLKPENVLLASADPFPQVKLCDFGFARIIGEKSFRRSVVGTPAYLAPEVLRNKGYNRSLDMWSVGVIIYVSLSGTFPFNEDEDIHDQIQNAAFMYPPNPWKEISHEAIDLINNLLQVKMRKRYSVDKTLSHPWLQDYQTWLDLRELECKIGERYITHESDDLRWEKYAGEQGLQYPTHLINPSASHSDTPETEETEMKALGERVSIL
The settings on record: at 0.1 µM.

For experiment [9], the target named is T2, Serine/threonine-protein kinase D1 (Homo sapiens). The settings on record: at 1 µM.
Experiment [10] has as its target T3, Serine/threonine-protein kinase D2 (Homo sapiens) (UniProt Q9BZL6).
T3 sequence (whole entry): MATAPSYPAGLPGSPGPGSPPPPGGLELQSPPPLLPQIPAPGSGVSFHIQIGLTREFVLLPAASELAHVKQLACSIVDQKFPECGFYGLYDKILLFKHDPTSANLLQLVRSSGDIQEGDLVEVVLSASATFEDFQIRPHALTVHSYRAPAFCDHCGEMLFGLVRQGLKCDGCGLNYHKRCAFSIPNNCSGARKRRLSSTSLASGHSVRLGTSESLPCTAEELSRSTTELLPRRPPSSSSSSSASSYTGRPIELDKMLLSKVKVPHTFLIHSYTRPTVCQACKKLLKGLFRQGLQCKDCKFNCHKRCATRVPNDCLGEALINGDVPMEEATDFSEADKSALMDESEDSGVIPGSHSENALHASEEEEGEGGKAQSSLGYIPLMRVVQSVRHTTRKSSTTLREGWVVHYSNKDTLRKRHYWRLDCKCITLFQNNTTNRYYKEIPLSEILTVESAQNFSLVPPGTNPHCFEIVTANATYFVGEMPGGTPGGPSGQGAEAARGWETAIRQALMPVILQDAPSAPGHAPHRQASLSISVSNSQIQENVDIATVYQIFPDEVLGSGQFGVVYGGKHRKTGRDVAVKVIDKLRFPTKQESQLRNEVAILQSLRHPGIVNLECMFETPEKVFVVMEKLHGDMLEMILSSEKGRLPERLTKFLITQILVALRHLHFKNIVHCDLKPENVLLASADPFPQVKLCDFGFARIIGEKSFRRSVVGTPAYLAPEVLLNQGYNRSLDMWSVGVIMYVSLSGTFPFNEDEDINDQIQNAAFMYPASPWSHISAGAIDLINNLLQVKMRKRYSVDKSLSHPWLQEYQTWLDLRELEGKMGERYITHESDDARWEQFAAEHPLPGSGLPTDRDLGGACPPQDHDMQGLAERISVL
The settings on record: at 0.1 µM.

Experiment [11] deals with T3, Serine/threonine-protein kinase D2 (Homo sapiens). The settings on record: at 1 µM.
Experiment [12] addresses T4, Serine/threonine-protein kinase D3 (Homo sapiens) (UniProt O94806).
T4 sequence (whole entry): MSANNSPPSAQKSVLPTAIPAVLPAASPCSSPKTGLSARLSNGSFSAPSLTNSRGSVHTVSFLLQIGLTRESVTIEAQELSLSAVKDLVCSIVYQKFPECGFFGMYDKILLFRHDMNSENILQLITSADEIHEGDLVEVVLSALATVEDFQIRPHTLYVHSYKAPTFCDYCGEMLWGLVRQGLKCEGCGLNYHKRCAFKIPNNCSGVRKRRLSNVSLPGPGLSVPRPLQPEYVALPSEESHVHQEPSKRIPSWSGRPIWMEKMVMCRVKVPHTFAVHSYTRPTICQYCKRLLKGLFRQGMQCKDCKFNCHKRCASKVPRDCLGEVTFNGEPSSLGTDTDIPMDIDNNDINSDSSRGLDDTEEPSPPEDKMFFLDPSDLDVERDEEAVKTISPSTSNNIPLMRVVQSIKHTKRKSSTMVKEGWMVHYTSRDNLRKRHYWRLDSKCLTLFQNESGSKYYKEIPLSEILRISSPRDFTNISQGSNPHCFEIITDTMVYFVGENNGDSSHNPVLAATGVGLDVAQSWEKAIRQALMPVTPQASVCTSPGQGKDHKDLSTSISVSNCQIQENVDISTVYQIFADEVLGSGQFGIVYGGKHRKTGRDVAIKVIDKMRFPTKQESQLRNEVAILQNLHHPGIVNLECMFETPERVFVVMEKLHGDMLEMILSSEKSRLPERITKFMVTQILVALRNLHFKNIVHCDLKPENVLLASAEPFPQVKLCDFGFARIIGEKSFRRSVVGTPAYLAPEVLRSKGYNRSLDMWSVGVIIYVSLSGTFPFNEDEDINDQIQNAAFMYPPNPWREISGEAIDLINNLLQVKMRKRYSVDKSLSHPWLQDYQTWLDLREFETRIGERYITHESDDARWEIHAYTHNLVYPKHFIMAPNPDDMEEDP
The settings on record: at 0.1 µM.

Experiment [13] deals with T4, Serine/threonine-protein kinase D3 (Homo sapiens). The settings on record: at 1 µM.
In experiment [14] the target is T5, cGMP-dependent protein kinase 1 (Homo sapiens) (UniProt Q13976).
T5 sequence (whole entry): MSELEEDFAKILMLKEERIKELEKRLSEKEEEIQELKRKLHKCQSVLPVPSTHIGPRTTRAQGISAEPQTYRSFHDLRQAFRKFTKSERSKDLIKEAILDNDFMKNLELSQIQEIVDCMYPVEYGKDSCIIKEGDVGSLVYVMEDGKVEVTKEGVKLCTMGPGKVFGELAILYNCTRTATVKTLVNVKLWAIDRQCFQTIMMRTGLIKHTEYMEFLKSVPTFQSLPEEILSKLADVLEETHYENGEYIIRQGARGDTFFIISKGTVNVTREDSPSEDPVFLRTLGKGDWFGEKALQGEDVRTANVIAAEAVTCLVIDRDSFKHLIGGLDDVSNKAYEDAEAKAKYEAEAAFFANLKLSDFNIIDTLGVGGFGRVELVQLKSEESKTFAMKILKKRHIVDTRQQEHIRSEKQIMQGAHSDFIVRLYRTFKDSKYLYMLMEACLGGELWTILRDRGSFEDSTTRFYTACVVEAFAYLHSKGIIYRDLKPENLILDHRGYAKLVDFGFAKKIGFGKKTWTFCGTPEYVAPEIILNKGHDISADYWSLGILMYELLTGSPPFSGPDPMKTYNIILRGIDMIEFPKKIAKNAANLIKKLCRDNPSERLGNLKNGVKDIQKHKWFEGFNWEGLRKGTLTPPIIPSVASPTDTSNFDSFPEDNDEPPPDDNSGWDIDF
The settings on record: at 0.1 µM.

Experiment [15] concerns the target T5, cGMP-dependent protein kinase 1 (Homo sapiens). The conditions noted are these: at 1 µM.
Experiment [16] has as its target T6, cGMP-dependent protein kinase 2 (Homo sapiens) (UniProt Q13237).
T6 sequence (whole entry): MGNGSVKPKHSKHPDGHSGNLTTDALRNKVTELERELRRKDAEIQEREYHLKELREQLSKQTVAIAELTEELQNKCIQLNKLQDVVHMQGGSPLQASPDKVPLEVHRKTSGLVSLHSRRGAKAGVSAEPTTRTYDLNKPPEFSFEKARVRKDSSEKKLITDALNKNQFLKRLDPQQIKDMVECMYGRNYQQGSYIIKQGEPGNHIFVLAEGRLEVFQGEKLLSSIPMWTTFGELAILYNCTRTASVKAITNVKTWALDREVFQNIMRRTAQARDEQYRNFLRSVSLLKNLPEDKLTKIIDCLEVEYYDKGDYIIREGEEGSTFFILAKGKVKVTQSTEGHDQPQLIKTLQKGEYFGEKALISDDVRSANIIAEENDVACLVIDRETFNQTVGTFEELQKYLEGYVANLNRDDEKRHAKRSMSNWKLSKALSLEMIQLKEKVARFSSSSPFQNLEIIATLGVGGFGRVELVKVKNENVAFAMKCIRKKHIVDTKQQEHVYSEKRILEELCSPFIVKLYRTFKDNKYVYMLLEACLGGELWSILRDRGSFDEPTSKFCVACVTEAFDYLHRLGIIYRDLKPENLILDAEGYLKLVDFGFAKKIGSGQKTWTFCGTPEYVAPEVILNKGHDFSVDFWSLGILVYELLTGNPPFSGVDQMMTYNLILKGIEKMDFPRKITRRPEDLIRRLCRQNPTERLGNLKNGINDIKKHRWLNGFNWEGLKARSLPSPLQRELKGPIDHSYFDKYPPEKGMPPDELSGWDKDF
The conditions noted are these: at 0.1 µM.

For experiment [17], the target named is T6, cGMP-dependent protein kinase 2 (Homo sapiens). The settings on record: at 1 µM.
Experiment [18] has as its target T7, cAMP-dependent protein kinase catalytic subunit PRKX (Homo sapiens) (UniProt P51817).
T7 sequence (whole entry): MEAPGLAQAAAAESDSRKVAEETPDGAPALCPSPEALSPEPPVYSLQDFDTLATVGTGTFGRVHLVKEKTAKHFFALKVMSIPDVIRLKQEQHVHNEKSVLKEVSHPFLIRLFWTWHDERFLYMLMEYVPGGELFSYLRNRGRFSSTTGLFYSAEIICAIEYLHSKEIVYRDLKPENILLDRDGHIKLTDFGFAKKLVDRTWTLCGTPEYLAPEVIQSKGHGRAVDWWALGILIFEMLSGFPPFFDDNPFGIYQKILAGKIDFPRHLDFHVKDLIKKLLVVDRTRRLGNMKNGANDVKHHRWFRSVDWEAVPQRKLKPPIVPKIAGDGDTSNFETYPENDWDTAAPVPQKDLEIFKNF
The settings on record: at 0.1 µM.

The target in experiment [19] is T7, cAMP-dependent protein kinase catalytic subunit PRKX (Homo sapiens). The settings on record: at 1 µM.
Experiment [20] deals with Rho-associated protein kinase 1 (Homo sapiens) (UniProt Q13464). The conditions noted are these: at 0.1 µM.
Rho-associated protein kinase 1 (Homo sapiens), sequence (Q13464 2-1354 limits assumed): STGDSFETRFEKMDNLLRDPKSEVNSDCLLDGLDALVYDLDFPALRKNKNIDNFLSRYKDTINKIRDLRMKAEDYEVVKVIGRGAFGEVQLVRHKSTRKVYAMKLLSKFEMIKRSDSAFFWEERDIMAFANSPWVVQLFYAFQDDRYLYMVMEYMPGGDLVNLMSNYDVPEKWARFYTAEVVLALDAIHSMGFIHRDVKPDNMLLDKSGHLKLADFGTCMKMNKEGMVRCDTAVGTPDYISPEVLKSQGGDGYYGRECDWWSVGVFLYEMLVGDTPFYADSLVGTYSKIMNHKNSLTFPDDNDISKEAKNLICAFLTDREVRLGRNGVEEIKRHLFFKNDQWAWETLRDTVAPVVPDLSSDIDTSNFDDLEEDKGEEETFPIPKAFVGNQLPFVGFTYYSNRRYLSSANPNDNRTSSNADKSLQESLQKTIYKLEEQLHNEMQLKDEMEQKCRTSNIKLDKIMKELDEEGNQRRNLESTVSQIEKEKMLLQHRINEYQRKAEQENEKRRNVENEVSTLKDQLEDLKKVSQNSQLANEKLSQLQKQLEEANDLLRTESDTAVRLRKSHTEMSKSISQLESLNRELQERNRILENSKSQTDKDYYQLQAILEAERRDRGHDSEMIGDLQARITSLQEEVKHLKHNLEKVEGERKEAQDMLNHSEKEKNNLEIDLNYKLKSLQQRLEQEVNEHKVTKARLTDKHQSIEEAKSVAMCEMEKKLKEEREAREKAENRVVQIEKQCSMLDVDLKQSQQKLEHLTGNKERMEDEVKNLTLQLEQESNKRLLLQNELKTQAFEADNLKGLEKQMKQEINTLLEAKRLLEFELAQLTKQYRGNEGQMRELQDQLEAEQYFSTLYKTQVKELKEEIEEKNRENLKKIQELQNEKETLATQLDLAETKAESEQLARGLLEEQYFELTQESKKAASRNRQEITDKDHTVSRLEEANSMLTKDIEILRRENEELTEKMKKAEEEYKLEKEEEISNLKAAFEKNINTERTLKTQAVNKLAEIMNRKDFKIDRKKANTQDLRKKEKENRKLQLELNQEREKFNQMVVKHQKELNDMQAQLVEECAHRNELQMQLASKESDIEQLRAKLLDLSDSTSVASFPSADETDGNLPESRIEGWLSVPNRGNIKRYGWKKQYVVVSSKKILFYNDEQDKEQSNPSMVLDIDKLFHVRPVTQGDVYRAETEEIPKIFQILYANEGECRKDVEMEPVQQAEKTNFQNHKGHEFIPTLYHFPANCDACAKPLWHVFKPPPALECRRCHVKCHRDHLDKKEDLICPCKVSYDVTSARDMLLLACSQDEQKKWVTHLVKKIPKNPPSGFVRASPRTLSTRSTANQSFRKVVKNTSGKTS

Protein kinase C beta type (Homo sapiens), sequence (P05771 2-671 limits assumed): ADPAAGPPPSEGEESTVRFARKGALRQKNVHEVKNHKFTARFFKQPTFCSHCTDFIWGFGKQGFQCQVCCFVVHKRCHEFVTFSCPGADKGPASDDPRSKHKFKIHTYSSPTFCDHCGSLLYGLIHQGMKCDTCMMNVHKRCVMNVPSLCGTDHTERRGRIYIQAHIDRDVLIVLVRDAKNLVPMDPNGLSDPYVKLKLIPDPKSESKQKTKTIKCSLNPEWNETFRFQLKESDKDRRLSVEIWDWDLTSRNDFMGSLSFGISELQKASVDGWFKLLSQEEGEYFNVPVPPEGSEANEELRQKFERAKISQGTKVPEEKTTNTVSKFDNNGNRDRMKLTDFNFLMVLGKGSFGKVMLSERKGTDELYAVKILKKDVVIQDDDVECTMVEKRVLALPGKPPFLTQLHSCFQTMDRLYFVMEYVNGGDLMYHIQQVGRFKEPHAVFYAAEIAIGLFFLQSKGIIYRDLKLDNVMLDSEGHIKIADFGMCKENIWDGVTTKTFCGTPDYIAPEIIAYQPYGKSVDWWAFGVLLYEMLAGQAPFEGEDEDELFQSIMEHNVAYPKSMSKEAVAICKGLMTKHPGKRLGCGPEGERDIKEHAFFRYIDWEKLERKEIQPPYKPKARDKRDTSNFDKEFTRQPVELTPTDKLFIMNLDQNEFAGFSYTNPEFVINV
Protein kinase C theta type (Homo sapiens), sequence (Q04759 whole entry, looked up): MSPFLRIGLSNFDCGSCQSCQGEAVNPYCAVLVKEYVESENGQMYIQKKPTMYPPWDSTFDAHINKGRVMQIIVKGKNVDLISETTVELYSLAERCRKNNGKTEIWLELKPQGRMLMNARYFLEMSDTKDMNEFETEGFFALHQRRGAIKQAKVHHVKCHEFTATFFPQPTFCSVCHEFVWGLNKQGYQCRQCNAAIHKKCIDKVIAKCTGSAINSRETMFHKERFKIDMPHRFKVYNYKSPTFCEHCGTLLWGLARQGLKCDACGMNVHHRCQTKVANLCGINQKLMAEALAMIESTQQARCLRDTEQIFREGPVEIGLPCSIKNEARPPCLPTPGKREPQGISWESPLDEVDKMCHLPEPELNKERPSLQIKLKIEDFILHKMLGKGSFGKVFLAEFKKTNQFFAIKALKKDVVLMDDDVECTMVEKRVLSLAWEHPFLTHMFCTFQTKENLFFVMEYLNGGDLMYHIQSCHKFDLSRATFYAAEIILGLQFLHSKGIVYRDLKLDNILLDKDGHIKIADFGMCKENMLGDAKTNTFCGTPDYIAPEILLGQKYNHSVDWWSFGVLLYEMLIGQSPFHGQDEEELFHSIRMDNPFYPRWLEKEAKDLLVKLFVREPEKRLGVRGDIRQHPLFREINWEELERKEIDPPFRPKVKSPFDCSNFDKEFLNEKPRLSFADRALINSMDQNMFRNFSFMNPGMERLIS

By inhibition is commonly meant the drop in the measured response relative to a control, in per cent. As to `O=C(Nc1n[nH]c2nc(-c3ccco3)ccc12)C1CC1`, the inhibition in experiment [1] is 3.88%; in [2], 1.28%; in experiment [3] it was -0.15%; in experiment [4], 0.24%; in experiment [5], -0.12%; in [6] it was 0.74%. Also, the inhibition in [7] is 1.21%; in experiment [8], 0.7%; in experiment [9], 1.4%; in experiment [10], -0.13%; in experiment [11] it was 1.79%; in [12], 0.02%. Besides, the inhibition in experiment [13] was found to be 1.55%; in [14] it was 2.2%; in [15], 4.23%; in experiment [16] it was 0.68%; in [17], 3.61%; in [18] it was 2.71%. Further, the inhibition in [19] was found to be 3.87%; in [20], 1.29%.

On to `C#Cc1cccc(Nc2ncnc3ccc(OCCCCNCCS(C)(=O)=O)cc23)c1`, for which the inhibition in [1] worked out at 7.74%; in [2], 2.69%; in [3], 1.19%; in [4], 3.71%; in [5], 5.27%; in [6], 1.93%. Moreover, the inhibition in experiment [7] was determined as 6.61%; in [8], 2.59%; in [9], 25%; in experiment [10] it was 4.1%; in [11], 26.7%; in experiment [12] it was 3.35%. Also, the inhibition in [13] worked out at 15%; in experiment [14] it was 1.04%; in [15], 7.37%; in experiment [16] it was 2.75%; in experiment [17], 8.83%; in [18], 2.48%. Further, the inhibition in experiment [19] came to 4.38%; in [20], 1.86%.
